Whole data set: some 24,000 sequences, median “enrichment r” near 0.99, cut for the highest 2% near 3.7. This is one part of a sample in which the highest values are shown more often than they occur.
T1: UNK ZnF1-3 (human, UniProt Q9C0B0 31-174)
T1 sequence: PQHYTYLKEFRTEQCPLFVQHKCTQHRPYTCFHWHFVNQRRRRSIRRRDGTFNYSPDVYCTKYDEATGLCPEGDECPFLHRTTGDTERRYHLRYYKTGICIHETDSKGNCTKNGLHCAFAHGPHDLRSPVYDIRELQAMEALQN

B1: chr11:97025304:97025305:-_ENSMUSG00000001440_ENSMUST00000001479|mus_hu|FALSE|FALSE (ssRNA)
RNA: GGGAGUUCUACAGUCCGACGAUCAGCUACUACUCCAUCUGUGUGAUCCUCAUCUCCAGCAAUGUGGUCAAUGAAAGACAGAAUAAAUUCUACUCUGGGUUGUACCAGCAUCACAUCCGGGUGUACGUUCUCCUGAUCCCCCUUCAACAGAGGAUUGAGCAUCA
B2: chr2:25965407:25965408:-_ENSG00000143970_ENST00000336112|hu_hu|motif|central (ssRNA)
RNA: GGGAGUUCUACAGUCCGACGAUCCUGUGCUGCCUGAAUUAAAUCUCUGGCUAGGGUCUUUUCAUCAAAUGUUUGGCCUCGGGUGAACAGGUAAUUCUCCUUACUUAAAGUGGUUUGCUCAUUCAAUGGUAUCUCAGCCUUCACCAACAGAGGAUUGAGCAUCA
B3: chr7:140404665:140404666:+_ENSG00000090266_ENST00000247866|hu_hu|hu_hu_hu_mus_False|8_88 (ssRNA)
RNA: GGGAGUUCUACAGUCCGACGAUCUGCUCCUACUCGUCCAGAGAGUUUACACCUUCAGUCCUCGUCAUCAGGAGGGAUUCCCAGUUCUUCAUCUGUCCACUGUGAAGGAUCUGGAUAUGAAAAGUGACCCAGCACCUCAUCCGACAACAGAGGAUUGAGCAUCA
B4: chr18:67804014:67804015:+_ENSMUSG00000024537_ENSMUST00000025418|mus_mus|motif|central (ssRNA)
RNA: GGGAGUUCUACAGUCCGACGAUCGCAAUCAGUAUAGAAAUAACCAAUCUUACACAUGUUCAGUGUAGAAAUAAUCAGAUCGGUUGCAAGCUGGCCAACAUUUCCAACGGAUACUGCUGGCAUCAGGAGUGUAAAGUUCGUUAGCAACAGAGGAUUGAGCAUCA
B5: chr4:140556289:140556290:+_ENSMUSG00000036622_ENSMUST00000037055|mus_mus|mus_mus_mus_hu_False|48_48 (ssRNA)
RNA: GGGAGUUCUACAGUCCGACGAUCGAUGGAGCUCACCAGGCCCCCUUUUGCCGUGCAGAACCCUGUGCGGGUCACCACUGCCAGGACACGGGGUCCCACAUAGGCCCGGGCCUGCAAGAUGAGGGUCCCGCAGAAGAGUGUGUGCAACAGAGGAUUGAGCAUCA
B6: 134094901_134095021_423_5pUTR_ENSG00000151502_ENST00000281187|human|control|control (ssRNA)
RNA: GGGAGUUCUACAGUCCGACGAUCCUCAUCGCACCGCCGGGCCGGGCGGGUCUCGGUAAGGACCGCUCCCUCGCACCGGGGCGCGGGCUGCCCUAGGUAAAGAAGGCCAGAGGGCCCGAUGCGCGAGCGCGCUCGGCCGCCGCGCAACAGAGGAUUGAGCAUCA
B7: chr14:63765801:63765802:-_ENSMUSG00000021273_ENSMUST00000054963|mus_mus|motif|central (ssRNA)
RNA: GGGAGUUCUACAGUCCGACGAUCCUGCUUGGUUUUGCUUGAUGAUGGGUCUGAGUUGGGGAUCCGGUGAUAAAUCUCUUCGGUGUACUGGUAUAUGAUAGCUUUGACGGCAGGCAUGUUGGUGGCAUCCAUCAUGAGGGUGACCAACAGAGGAUUGAGCAUCA
B8: 46153067_46153187_242_5pUTR_ENSG00000159596_ENST00000372025|human|control|control (ssRNA)
RNA: GGGAGUUCUACAGUCCGACGAUCGAUAAAACUGAAGACAUGUAGUAGGAGAUCUCAGGGGCCCACGCCGGCCAGUCCCUCCAAUCCUCCGGAUUCUAGGUAGUCUAGCUUCCUGGUUGCCAGCCAUUACACGGUUUAGCUUUCCAACAGAGGAUUGAGCAUCA
B9: chr7:54825262:54825263:-_ENSG00000132432_ENST00000352861|hu_hu|hu_hu_hu_mus_False|48_58 (ssRNA)
RNA: GGGAGUUCUACAGUCCGACGAUCCUGCCGGCUGGGCUCCACAAACUGCAUUACCUGAUCCAUGUUUGUUGGAUGGCACACCUAAAAUGCCAGGGACCGUAGCUCAGGAGAGAACCGAGCCCAACGGAACCGGAAGCUGGCAACCAACAGAGGAUUGAGCAUCA
B10: chr2:48026839:48026840:+_ENSG00000116062_ENST00000540021|hu_hu|hu_hu_hu_mus_False|1_48 (ssRNA)
RNA: GGGAGUUCUACAGUCCGACGAUCAUAGUGAGCCACUAGCGUCCUAAAUCUGGAACAGUGGCGGUCAUCCGAAAACUGGCCGAUGAAAAACUUUCCCAGUGAAGUGUCCACAAAGCAAACACCAUACACACGAGUGUGGCCAGACAACAGAGGAUUGAGCAUCA
B11: chr10:115881139:115881140:-_ENSG00000165813_ENST00000369287|hu_hu|FALSE|FALSE (ssRNA)
RNA: GGGAGUUCUACAGUCCGACGAUCAUAAAAAUAUUUUCACCAGGGUAGCAUAUAUAACAACAUUUACAUUAUUAAGGAUUCUAUUUUUUUCUUUUACUGAUAAAUCUUGGUUUAAAUUUGCAUGUAACAAUUUUUAGAAAAUAACAACAGAGGAUUGAGCAUCA
B12: chr1:109605286:109605287:-_ENSG00000197780_ENST00000461096|hu_mus|hu_hu_hu_mus_True|88_108 (ssRNA)
RNA: GGGAGUUCUACAGUCCGACGAUCAAGAACAAUAACAACAUUCAGUAUACUUAAAUCAUGCAAUUAUCCUUAUUAUAAGCUAAGCAGAAUAAUAAUUUAAUACCGUAAGUGAACUACACACAAAGCCUGAACCGCGAAAAUGGUCAACAGAGGAUUGAGCAUCA
B13: 62642993_62643113_3073_3pUTR_ENSMUSG00000032244_ENSMUST00000034775|mouse|control|control (ssRNA)
RNA: GGGAGUUCUACAGUCCGACGAUCCAUAUGUGUCCUCAUUCCUUUUCAUCUUACACCUAAUUAGGGAGACACCAAUGCCCUAUGGAAAGGCAGUUUCCAAUUUUUAAAGAUACAACACACAAGGACAGGGCUAGAAAAGGACGACAACAGAGGAUUGAGCAUCA
B14: 120959283_120959403_3001_3pUTR_ENSG00000154114_ENST00000422003|human|control|control (ssRNA)
RNA: GGGAGUUCUACAGUCCGACGAUCUGAAGAAUUUACAAGUCACCUAAAAAUUUCAUAAAAAAAUUAAAUUUGUAGGAGGGGUAGAAUUAUGUAACAAAGGUCAAAAGGUCAAAUGCAAUCAGAUAAUAACUGCAUUCUUUGAAACAACAGAGGAUUGAGCAUCA
B15: 243667512_243667632_2619_3pUTR_ENSG00000117020_ENST00000366539|human|control|control (ssRNA)
RNA: GGGAGUUCUACAGUCCGACGAUCUUCUCAUCACUAAAAAAUAAAUACUACUGCAAUAUAAACAAAAUCAUAAAAGGACAUUCAAAGUUUCAACAUCUGAGAAAAAGCUAAUUCACGUAGAACUGAAAGUAAAAAAUUAAAUAACAACAGAGGAUUGAGCAUCA
B16: 133975328_133975448_5492_3pUTR_ENSG00000205060_ENST00000378509|human|control|control (ssRNA)
RNA: GGGAGUUCUACAGUCCGACGAUCUCUCCCAUUCCAGCUUGGUACACACUGAACACAUUUGAGGCUUAUGACUGGUUCUUUUACUUACAAAUAUUGUUUAGACACAUUUUCAAAUGUCACACCAAUCAAUAAUAAUAAGGAAUGCAACAGAGGAUUGAGCAUCA
B17: chr8:42881778:42881779:+_ENSG00000168172_ENST00000307602|hu_hu|FALSE|FALSE (ssRNA)
RNA: GGGAGUUCUACAGUCCGACGAUCCUGAAGUUAGGGGCAAUCUGCAGGUUUGUGUUUCAGGAGGCAGGCAAACCAAAGGUAAGAACAUCUUCUGAUUAACUGUAAGAUGGGAUAAUUUUUAUGAAUACAACUUCAGAAAGCAUCCAACAGAGGAUUGAGCAUCA
B18: chr5:135513207:135513208:+_ENSG00000113658_ENST00000545279|hu_hu|FALSE|FALSE (ssRNA)
RNA: GGGAGUUCUACAGUCCGACGAUCAAUGUAAGCUCACAGUAUCUGUACUCAAAGUUUCUCUAAAAUUAAAACAAGUCCACUAACAAUAUAAUUGAAAAGAAUACUUCUGCAUUAUGAAACAGAAGAUAUGGGGUUCAGAGGGGACAACAGAGGAUUGAGCAUCA
B19: 58873449_58873569_2464_3pUTR_ENSMUSG00000025092_ENSMUST00000066285|mouse|control|control (ssRNA)
RNA: GGGAGUUCUACAGUCCGACGAUCAUCCAAGAUCAUUUUAAAAGACCUCCAAUGAAUGUUUCCCCCACCCUACCCUGCCCCCGGCACAGAGUGGGCGUCCUAAGCCUUCCCUUUCAGAGCCCUCUUCCAAGCAGGCUGCACCCACAACAGAGGAUUGAGCAUCA
B20: chr11:21040623:21040624:+_ENSMUSG00000020134_ENSMUST00000093290|mus_mus|motif|central (ssRNA)
RNA: GGGAGUUCUACAGUCCGACGAUCAAUGUGCACGGUGCUAGGCUUCACCCCAUUUGCCUUAGGUCUUUUAAACAAAGCAAACCGGCUUUUCCUCCUUCCUCUAUCACCGUUUGGGAGAGAUCCAUUAUAUCCUAAGACAAUGAGCAACAGAGGAUUGAGCAUCA
B21: chr7:75932113:75932114:+_ENSG00000106211_ENST00000248553|hu_hu|hu_hu_hu_mus_False|8_18 (ssRNA)
RNA: GGGAGUUCUACAGUCCGACGAUCCUGCGACCACUCAUCGGGCAACCGGGGCACCCCGAAAGCUUGAUCGAAGAGGCGGCUGUGUGCAGGGUACCAGUCCCGGAAUGGUUCCCAGCUGCCCCGCAGGAGCGAGAAGGAGGGCACCAACAGAGGAUUGAGCAUCA
B22: 171752885_171753005_485_CDS_ENSG00000010165_ENST00000361735|human|control|control (ssRNA)
RNA: GGGAGUUCUACAGUCCGACGAUCGGUGGCAUUACAUUCCUUCAUUUGCUUGAUGACAACCUCACUGAUGUCGAUGUUCACUAUAUCCCGAUAGCCCACAUCAUACAGUUGCUCACUCAGUUCUGAGUUGCCACACCCAAUCACCAACAGAGGAUUGAGCAUCA

The binders below were run against T1, UNK ZnF1-3 (assay: nsRBNS (natural sequence RNA bind-n-seq); RBNS binding buffer (assumed for nsRBNS): 25 mM Tris pH 7.5, 150 mM KCl, 3 mM MgCl2, 0.01% Triton X-100, 500 ug/ml BSA, 20 U/ml SUPERase-In, 4 C; UNK is unkempt and MSI1 is Musashi-1; names of the RNAs are library labels; protein concentration not given here; high values mean tight binding).

Binder | binding signal
B1 | 1.13 enrichment R
B2 | 0.753 enrichment R
B3 | 1.36 enrichment R
B4 | 0.794 enrichment R
B5 | 0.98 enrichment R
B6 | 0.289 enrichment R
B7 | 1.69 enrichment R
B8 | 0.934 enrichment R
B9 | 1.16 enrichment R
B10 | 1.03 enrichment R
B11 | 3.75 enrichment R
B12 | 0.813 enrichment R
B13 | 1.66 enrichment R
B14 | 4.1 enrichment R
B15 | 5.18 enrichment R
B16 | 1.3 enrichment R
B17 | 3.56 enrichment R
B18 | 1.67 enrichment R
B19 | 5.4 enrichment R
B20 | 0.75 enrichment R
B21 | 1.07 enrichment R
B22 | 0.654 enrichment R

From publication PMC12136788
